ATXN viability = Viability Counterscreen for Primary qHTS for Inhibitors of ATXN expression | S2 cells (HEK-293 line with an ATXN2-luciferase reporter) viability, CellTiter-Fluor protease fluorescence, 24 h | Potency, µM (top dose mostly 56.7 µM), actives largely listed as cytotoxic | actives 0.49% (n = 400,000); also: nearly all actives have a fitted effect of over 40% in size
ATXN2 expr inh = Primary qHTS for Inhibitors of ATXN expression | HEK-293 ATXN2-luciferase reporter, luminescence, 24 h | Potency, µM (top dose mostly 57 µM), inactives show at the top dose activity change, negative = inhibition, actives largely listed as inhibitors | actives 0.72% (n = 360,000); also: % is scaled to controls: 0 for no effect and ±100 for the full control effect; nearly all actives have a fitted effect of over 55% in size
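qHTS (up to 57 uM final) was run with 24 h compound exposure of reporter cells at 37 °C. Each well was multiplexed: SteadyGlo luminescence measured ATXN2-luciferase expression after a fluorogenic Gly-Phe-AFC viability readout (25 uM final).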
Nrf2 activator = qHTS of Nrf2 Activators. AREc32 ARE-luciferase reporter (MCF7-derived line), luminescence, 24 h. Potency, µM (doses to about 46.1 µM), for the others: top-dose activation, hits mostly activators. actives 0.31% (n = 410,000); also: % of control where 0% means no effect; nearly all actives have a fitted effect of over 65% in size
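For detection, Steady-Glo was added and plates sat 30 min at RT; before that, AREc32_Fluc cells grown overnight in OPTI-MEM/5% FBS had been treated with 23 nL compound for 24 hr at 37 deg C.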
Nrf2 block = Nrf2 qHTS screen for inhibitors; A549 ARE-Fluc reporter, luciferase luminescence, 18-24 h; Potency, µM (doses to about 46 µM), inactives show at the top dose activity change, negative = inhibition, actives largely listed as inhibitors; actives 2.1% (n = 360,000); AID 504444, 2011; also: % is scaled to controls: 0 for no effect and ±100 for the full control effect; nearly all actives have a fitted effect of over 60% in size
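A549 ARE_Fluc cells (5000/well, 5% FBS OPTI-MEM) pre-incubated 2 h, then treated with compounds 18-24 h at 37C/5% CO2 in concentration-response. CellTiter-Fluor viability read first; BugLite luciferase luminescence after 15 min at room temperature gives Nrf2 activity.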
A549 tox-1 = Nrf2 qHTS screen for inhibitors: counterscreen for cytotoxicity; A549 ARE-Fluc cells, CellTiter-Fluor viability, 18-24 h; Potency, µM (series often up to 46 µM), for inactives: at the top dose activity change, negative = cytotoxicity, most hits filed as inhibitors; actives 0.16% (n = 390,000); AID 504648, 2011; also: % is scaled to controls: 0 for no effect and ±100 for the full control effect
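Cytotoxicity counterscreen: CellTiter-Fluor fluorescence was measured in A549 ARE_Fluc cells after 18-24 h of compound exposure in a concentration series. The subsequent BugLite luminescent read reports ARE-luciferase activity.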
FLuc counter 3 = Nrf2 qHTS screen for inhibitors: Purified Fluc Biochemical Counterscreen for Hit Validation | Potency, µM (series often up to 57.5 µM), for inactives: top-dose activity change, negative = inhibition, hits mostly inhibitors | purified firefly luciferase, luminescence inhibition | shares compounds with Nrf2 block | AID 720522, 2013 | actives 4% (n = 1,400); also: % is scaled to controls: 0 for no effect and ±100 for the full control effect; nearly all actives have a fitted effect of over 65% in size
Target sequence (P08659 whole entry, looked up): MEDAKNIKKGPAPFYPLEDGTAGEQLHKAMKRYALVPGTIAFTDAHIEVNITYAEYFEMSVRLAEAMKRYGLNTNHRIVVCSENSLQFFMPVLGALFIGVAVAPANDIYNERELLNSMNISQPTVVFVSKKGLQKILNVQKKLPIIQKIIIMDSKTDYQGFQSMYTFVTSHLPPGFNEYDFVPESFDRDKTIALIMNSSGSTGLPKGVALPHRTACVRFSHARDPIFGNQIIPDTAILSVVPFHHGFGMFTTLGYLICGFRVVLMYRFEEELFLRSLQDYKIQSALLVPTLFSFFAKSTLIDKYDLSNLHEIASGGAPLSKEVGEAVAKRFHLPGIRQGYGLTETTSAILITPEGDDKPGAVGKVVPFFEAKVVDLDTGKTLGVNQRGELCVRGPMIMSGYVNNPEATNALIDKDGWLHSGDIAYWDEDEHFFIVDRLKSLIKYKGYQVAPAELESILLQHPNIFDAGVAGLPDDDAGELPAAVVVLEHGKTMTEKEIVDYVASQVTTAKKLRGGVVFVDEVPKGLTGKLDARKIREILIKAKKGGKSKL
A549 tox-2 = Nrf2 qHTS screen for inhibitors: A549 ARE-Fluc Cytotoxicity Counterscreen for Hit Validation; shares compounds with Nrf2 block; A549 ARE-Fluc cells, cytotoxicity counterscreen; actives 2% (n = 1,400); Potency, µM (doses to about 46.1 µM), without a hit: top-dose activity change, negative = cytotoxicity, most hits filed as inhibitors; AID 720523, 2013;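 also: cells exposed to compounds for 18 to 24 hours; % is scaled to controls: 0 for no effect and ±100 for the full control effect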
ARE-Fluc inh = Nrf2 qHTS screen for inhibitors: Nrf2 A549 ARE-Fluc Confirmation Assay for Hit Validation; Potency, µM (series often up to 46.1 µM), for inactives: at the highest dose activity change, negative = inhibition, usual class: inhibitors; actives 74% (n = 1,400); shares compounds with Nrf2 block; A549 ARE-firefly luciferase reporter, luminescence; also: % is scaled to controls: 0 for no effect and ±100 for the full control effect; nearly all actives have a fitted effect of over 65% in size
* marks the source's active call; other numbers are inactive results; i = inactive; ? = inconclusive; nt = not tested or not shown; [ ] = remark or other dose. Rows were chosen to be rich in hits. Some 2.9% of all compounds tested hit in one or more screens of this group. Calls follow the shape of the dose curve; as a rule, active = well fitted curve in the direction sought with a large enough effect; inconclusive = small, poorly fitted or top-dose-only effect, or another doubt; inactive = no such curve, though single readings can be large; an effect the other way counts as inactive or inconclusive. Potency is read from the fitted curve at half-maximal effect.

SMILES	ATXN viability	ATXN2 expr inh	Nrf2 activator	Nrf2 block	A549 tox-1	FLuc counter 3	A549 tox-2	ARE-Fluc inh
CCC(C)(C)C1CCc2[nH]nc(C(=O)NCCN3CCOCC3)c2C1 (stereo unspecified)	i	-5.6%	-0.8%	14.2%	1.9%	nt	nt	nt
Cc1ccccc1/C=C/c1cccc[n+]1C	nt	nt	0.2%	1.84µM*	-28.8%	2.4%	-28.3%	4.11µM*
Cc1ccccc1CNC(=O)c1ccc(CS(=O)Cc2ccc(Cl)cc2)o1 (stereo unspecified)	nt	nt	-0.4%	-13.7%	7.0%	nt	nt	nt
C/C(=N/NC(=O)c1cc(-c2cccc([N+](=O)[O-])c2)n[nH]1)c1cccc(O)c1	i	nt	1.3%	-41.1%	-0.5%	nt	nt	nt
COc1ccc(NC(=O)CSc2nc(-c3ccco3)cc(C(F)(F)F)n2)cc1Cl	nt	nt	3.8%	7.31µM*	-10.2%	-0.5%	-4.8%	20.6µM*
CCN1/C(=C/c2sc(-c3ccccc3C)c[n+]2C)Sc2ccccc21	nt	?	9.1%	0.366µM*	?	-0.5%	?	1.84µM*
Cc1cc(C)c2c(N)c3cccc(C)c3nc2n1	nt	13.4µM*	-2.3%	7.31µM*	-9.3%	-12.3%	-1.7%	3.26µM*
COc1ccc2c(c1)CC[C@H]1[C@@H]2CC[C@]2(C)[C@@H](NCCCCCCN3C(=O)C=CC3=O)CC[C@H]12	nt	39.7%	nt	nt	nt	nt	nt	nt
CCc1ccc(S(=O)(=O)N(C(=O)c2ccncc2)c2ccc3oc(C)c(C(=O)OC)c3c2)cc1	nt	nt	0.0%	6.51µM*	-12.9%	-8.3%	-12.7%	10.3µM*
CC(C)Oc1cc(F)ccc1-c1cc(C(=O)NCc2cccnc2)[nH]n1	i	2.2%	-0.2%	nt	nt	nt	nt	nt
COc1ccc(N2CCN(C(=O)CN3CCN(c4nc(-c5ccc(F)cc5)cs4)CC3)CC2)cc1	i	-15.5%	0.0%	7.31µM*	?	-5.4%	-16.0%	11.6µM*
COc1cc(NC(=O)c2ccccc2)c(OC)cc1NC(=O)CN1C(=O)NC2(CCCCC2C)C1=O (stereo unspecified)	i	-6.6%	0.8%	7.8%	-0.9%	nt	nt	nt
CC1=[N+](C)c2c(ccc3cccnc23)C1(C)C	nt	2.99µM*	7.5%	2.06µM*	?	-7.8%	-2.4%	2.59µM*
Cc1ccc(NC(=O)COc2ccc(N(C)C(=O)C(C)(C)C)cc2)cc1S(=O)(=O)N1CCCCC1	?	?	0.1%	3.66µM*	?	-15.2%	?	5.17µM*
COc1cc(C2CC(=O)c3c([nH]c(C(=O)OCCOC(C)C)c3C)C2)cc(OC)c1OC (stereo unspecified)	?	31.6µM*	-0.6%	4.61µM*	?	2.9%	-12.3%	9.2µM*
Cc1c(N)cc[n+](CC(=O)c2ccccc2)c1C	i	-21.3%	-0.5%	4.11µM*	-16.6%	0.2%	-8.8%	14.6µM*
O=C(Oc1c(CN2CCOCC2)cc(Cl)c2cccnc12)c1cccs1	?	?	?	?	-8.5%	nt	nt	nt
Cc1ccc(CNC(=O)CSc2nccn(-c3ccc(C)c(F)c3)c2=O)cc1	i	-6.5%	-0.9%	3.9%	0.4%	nt	nt	nt
COc1ccccc1CCN1CCCC(CN(C)C(=O)c2ccc3nc[nH]c3c2)C1 (stereo unspecified)	i	-9.8%	-0.5%	-1.5%	-4.6%	nt	nt	nt
Cc1ccc(Nc2nc(N)nc(CSC(=S)N3CCOCC3)n2)c(C)c1	i	67.9%	6.4%	?	10.9%	nt	nt	nt
CCC1CCCCN1CCCNC(=O)Cn1cnc2sc(C)c(S(=O)(=O)N3CCC(C)CC3)c2c1=O (stereo unspecified)	i	-7.4%	0.2%	2.1%	2.0%	nt	nt	nt
